Inconclusive results are not listed. A call without a number means that no potency is given here. Active and inactive are the calls of the source. Calls follow the shape of the dose curve; as a rule, active = well fitted cell-killing curve with a large enough effect in the repeat runs; inconclusive = weak or mixed curves, or effect the other way; inactive = flat fitted curve, though single readings scatter.
Key:
[1] = cAMP Responsive Elements (CRE) small molecule antagonists, cell-based qHTS assay: qHTS cell viability counter screen (AID 2060913); also: nearly all actives have a fitted effect of over 40% in size
Outline: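 Cytotoxicity read in the same wells as the CRE-bla HEK293T antagonist assay: after 3 h compound with 0.25 uM NKH477 final and 2 h beta-lactamase substrate, CellTiter-Glo luminescence measured.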

[2] = cAMP Responsive Elements (CRE) small molecule agonists, cell-based qHTS assay: qHTS cell viability counter screen (AID 2060914); also: nearly all actives have a fitted effect of over 50% in size
Outline: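 Cytotoxicity was measured as ATP luminescence (CellTiter-Glo, 30 min at room temperature) in the same wells as the CRE-bla FRET read-out. HEK293T CRE-bla cells had 3 h compound exposure at 37C/5% CO2.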

SMILES	Potency [1]	Potency [2]
C=C(C)C(=O)NCCCN(C)C	inactive	inactive
COc1ccccc1Oc1c(NS(=O)(=O)c2ccc(C(C)(C)C)cc2)nc(-c2ncccn2)nc1OCCO	inactive	inactive
CC(=O)OCC(=O)[C@@]1(O)CC[C@H]2[C@@H]3CCC4=CC(=O)CC[C@]4(C)[C@H]3C(=O)C[C@@]21C	inactive	inactive
CCC(C)(C)C	inactive	inactive
CC(C[N+](C)(C)C)OC(N)=O (stereo not given)	inactive	inactive
O=C(O)[C@H](O)[C@@H](O)[C@H](O[C@@H]1O[C@H](CO)[C@H](O)[C@H](O)[C@H]1O)[C@H](O)CO	inactive	inactive
O=S(=O)(O)c1cc(O)ccc1O	inactive	inactive
CCCCC(CC)COC(=O)c1ccccc1O (stereo not given)	inactive	inactive
CCCC/C=C\CCCCCCCCCC=O	inactive	inactive
CC(=O)C(C)=O	inactive	inactive
C[C@]12C[C@H](O)[C@H]3[C@@H](CCC4=CC(=O)CC[C@@]43C)[C@@H]1CC[C@@H]2C(=O)CO	inactive	inactive
CCOC(=O)c1ccc(N)cc1	inactive	inactive
CCOCC(=O)O	inactive	inactive
CCCc1ccc(N)cc1	inactive	inactive
OC[C@H]1O[C@@H]2O[C@H]3[C@H](O)[C@@H](O)[C@@H](O[C@H]4[C@H](O)[C@@H](O)[C@@H](O[C@H]5[C@H](O)[C@@H](O)[C@@H](O[C@H]6[C@H](O)[C@@H](O)[C@@H](O[C@H]7[C@H](O)[C@@H](O)[C@@H](O[C@H]1[C@H](O)[C@H]2O)O[C@@H]7CO)O[C@@H]6CO)O[C@@H]5CO)O[C@@H]4CO)O[C@@H]3CO	inactive	inactive

— PubChem BioAssay (Tox21)
